From PubChem BioAssay AID1578 (Sanford-Burnham Center for Chemical Genomics, 2009)
The campaign covered roughly 290,000 compounds. About 3,000 (1%) were called active. This is one part of a sample in which actives are shown more often than they occur. No stated cut-off is given here; in the data, active means inhibition mostly above about 36% (no sharp cut-off); inactive means mostly below about 34%.

Assay: NOD1 signaling inhibitors, primary screen, cell-based, luminescence, uHTS (AID 1578);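 further: HEK-293T reporter cells stimulated with the NOD1 agonist gamma-tri-DAP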
Details: NOD1-driven NF-kB luciferase reporter cells, at 4 µM, hits give high values

inhibition, active:
COc1cc(/C=C/c2cc(C(F)(F)F)[nH]c(=O)n2)cc(OC)c1OC 86.7%
COc1ccc(C(=O)N/N=C/c2ccc(OC)c(COc3ccc(F)cc3)c2)cc1 56.6%
COc1cccc(-c2nnc3sc(C4CCCCC4)nn23)c1 96.4%
Cc1ccccc1NC(=O)C1CCC(=O)N1 (centres undefined) 96.7%
N#Cc1cc(-c2ccccc2)oc1/N=C/c1ccccc1O 49.6%
CCOC(=O)c1c(C)sc2c1N(C(=O)CCl)c1cc(Cl)ccc1S2 55.3%
COc1ccc(OC)c(N/C=C/C(=O)c2ccccc2)c1 62.5%
N#C/C(=C\C=C\c1ccccc1)C(=O)NCc1cccnc1 68.7%
Cc1ccc(Sc2nnc(Cc3ccccc3)c3ccccc23)cc1 70%
CNC(=O)c1c(NC(=O)c2cccc(C)c2)sc2c1CCC2 109%
O=C(COC(=O)/C=C/C(=O)N1CCN(c2ccccc2)CC1)NC(c1ccccc1)c1ccccc1 76.2%
CCN1/C(=C/C(C)=O)Sc2ccc(OC)cc21 53%

inhibition, inactive:
O=C(C1COc2ccccc2O1)N1CCc2ccccc21 (centres undefined) -44.3%
Cc1ccc(Nc2n[nH]c(C)c2[N+](=O)[O-])cc1 -38.4%
CC1=NN(c2nc(-c3ccccc3)cs2)C(=O)C1 3.7%
CCOC(=O)N1CCN(C(=O)c2cccc(F)c2)CC1 -43.9%
CN(C)C(=O)c1ccc(NS(=O)(=O)c2ccc3c(c2)OCCO3)cc1 -34.8%
OCCN1CCN(c2nc(-c3ccccc3)c3cc(Br)ccc3n2)CC1 -12.3%
CCn1cc(CNC(=O)c2ccc(OC3CCN(Cc4ccccn4)CC3)cc2)cn1 -0.8%
O=C(NC1CCCc2c1cnn2-c1ccccc1F)c1ccccn1 (centres undefined) 20.6%
COc1ccc(CNC(=O)CSc2nc3ccc(C)cc3[nH]2)cc1OC 0.6%
O=C(NN/C(=N/S(=O)(=O)c1ccc(Cl)cc1)c1ccccc1)c1ccc(O)cc1 -79.7%
O=C(NNc1ccc(F)cc1F)C1CCC1 -1.9%
O=C(CCS(=O)(=O)c1ccccc1)Nc1ccc2c(c1)OCO2 -59.3%
COc1ccc(N(C(=O)Cn2nnc(-c3ccc(F)cc3)n2)C(C)C(=O)NC2CCCC2)cc1 (centres undefined) -22.6%
C/C(=N\NC(=O)C1(C)CC1(Br)Br)c1ccc(NC(=O)c2ccc(C)o2)cc1 (centres undefined) 13.4%
COc1cc(S(=O)(=O)NCc2ccccc2)ccc1Br -7.9%
O=C(c1ccc(F)cc1)n1c(NCc2ccccc2)n[nH]c1=S -17.3%
C[C@@H]1CC[C@@]2(O[C@H](CCO)C[C@@H](O)[C@@H]2O)O1 -47.3%
CC(=O)N1CC(C)Sc2ccc(S(=O)(=O)N3CCCCC3)cc21 (centres undefined) 6.9%
COc1ccc(C(=O)C(CCCCC(CN(C)C)C(=O)c2ccc(OC)cc2)CN(C)C)cc1 (centres undefined) -6%
COc1ccccc1NC(=O)C(CCS(C)(=O)=O)N1C(=O)c2ccccc2C1=O (centres undefined) -3.2%
O=C(CN1CCN(c2ccccc2)CC1)Nc1ccc(Oc2ccccc2)cc1 -2.2%
CN(C)c1c(F)cc(C(=O)NC(=O)NCc2cccnc2)cc1F -15%
Cc1ccc(S(=O)(=O)c2nc(S(C)(=O)=O)sc2N2CCCC2)cc1 -19.8%
O=c1c2sc3nc(N4CCOCC4)c4c(c3c2ncn1CCc1ccccc1)CCCC4 45.8%
CC(=O)C1=C(O)C(=O)N(c2nccs2)C1c1ccccc1 (centres undefined) -8.5%
CCOc1cc2[nH]c(=O)n(CCCN3CCCC3=O)c(=O)c2cc1OCC 0.4%
COc1ccc(/C=N/Nc2snc(SC)c2C#N)cc1OC -0.1%
O=C(/C=C/Nc1ccc(Br)cc1F)c1ccccc1 27.6%
c1ccc(OCc2nc3c4c(ncn3n2)-c2ccccc2CC42CCCC2)cc1 19.6%
CS(=O)(=O)N(CC(=O)NCC1CCCO1)c1cc(Cl)ccc1Cl (centres undefined) 2.4%
CCN(CC)C1CCN(C(=O)CCn2nnnc2CN2CCOCC2)C1 (centres undefined) -54.3%
O=C(CSCc1ccc(Cl)cc1)Nc1ccc(O)cc1C(=O)O -25.7%
NC(=O)c1cccc(NC(=O)Nc2ccc(Cl)cc2)c1 9.4%
COc1ccc(CCCC(=O)N/N=C/c2ccccc2OC)cc1 -14.1%
c1ccc(NC2=NCCN2CC2CCCC2)cc1 -17.2%
CCCCCCCC(O)CC(CC1CCCCC1)C(=O)NN (centres undefined) -15%
Cc1ccc2nc(N3CCN(c4cccc(C)c4C)CC3)c3nnnn3c2c1 6.9%
CCN1CCN(Cc2ccc(C(=O)Nc3ccc(C)c(NCc4cnc(NC(=O)OC)cn4)c3)cc2C(F)(F)F)CC1 -2.2%
Cc1ccccc1CC(=O)NC1CCCc2ccccc21 (centres undefined) 58.1%
CC1CCc2nc(NC(=O)CCSc3ccccc3)sc2C1 (centres undefined) -19.7%
Cc1[nH]nc2c1C(c1ccsc1)C(C#N)=C(N)O2 (centres undefined) -7.7%
CCCNC(=O)c1onc(CSc2cccc(OC)c2)c1C(=O)NCCC -4%
Cc1ccc(C(=O)n2c3ccccc3c3ccccc32)cc1 7.1%
O=C(Nc1ccc(S(=O)(=O)N2CCCCC2)cc1)c1ccncc1 9.7%
O=C(c1cc2ccccc2oc1=O)N(c1ccccc1)C1C=CS(=O)(=O)C1 (centres undefined) 5.4%
Nc1cc(-c2cccc(Br)c2)nn1Cc1ccccc1 -9.7%
COc1ccc(NC(=S)Nc2ccccn2)cc1 6.6%
CC(C)NC(=O)CCCc1c[nH]c2ccccc12 -33%
O=C(O)c1cc(-c2ccco2)nc2ccccc12 -13.5%
O=C(O)c1cc(=O)n(Cc2ccccc2)c(=O)[nH]1 -11.6%
Fc1ccc(-n2ncc3c(SCc4cccnc4)ncnc32)cc1 -6.1%
CC(=O)Nc1ccc(NC(=O)Cc2ccc(-c3ccccc3)cc2)cc1 -16.2%
